“And” between values parts separate entries of the source, which are not always exact repeats. Equal values may be shown once. Unmarked numbers belong to inactive results. Records with an inconclusive call do not appear. The source made the active and inactive calls. Unless noted, the call rests on the fitted dose curve; in most records, active means well fitted curve in the direction sought with a large enough effect in the repeat runs; inconclusive means weak or mixed curves; inactive means no such curve, though single readings can be large; an effect the other way counts as inactive or inconclusive.

Experiment [1] in a line: qHTS assay to identify small molecule phospholipidosis (PLD) inducers (AID 1259344; active means well fitted curve in the direction sought with a large enough effect; an effect the other way counts as inactive or inconclusive). The procedure, abridged:
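Image-based: LipidTOX Red pit count/intensity per well and per cell; HepG2, 24 h compound at 37 C, PFA fixation, Hoechst counterstain.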

Experiment [2] is described as follows: qHTS assay to identify small molecule HDAC inhibitors (AID 1259364).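 Further: wild-type HCT-116 cells with endogenous class I/II HDAC activity; top concentration of the series differs between compounds; nearly all actives have a fitted effect of over 45% in size.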 The procedure, abridged:
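Cells (HCT-116, wild type) are seeded at 1,500 per well, incubated overnight, treated with compound in DMSO for 2 hr, then developed with HDAC-Glo I/II reagent for 30 min at room temperature.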

Experiment [3] in a line: qHTS assay to identify small molecule HDAC inhibitors - cell viability counter screen (AID 1259365). Further: nearly all actives have a fitted effect of over 50% in size. Further: potency means the concentration at half of the fitted maximal effect. The essentials: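 Wild-type HCT-116 cells, 1,500/well, cultured overnight, then compound-treated 2 h at 37 C. Viability measured as ATP luminescence with CellTiter-Glo after 30 min at room temperature.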
The nature of experiment [4]: qHTS assay to identify small molecule agonists of the sonic hedgehog signaling (Shh) pathway - cell viability counter screen (AID 1259366). Further: nearly all actives have a fitted effect of over 50% in size. Further: potency means the concentration at half of the fitted maximal effect. The procedure, abridged: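 NIH/3T3-derived Gli1-Luc reporter cells, 2,000 per well, received compound after 4 h and were treated about 23 h at 37C. Viability measured in the same wells by CellTiter-Fluor fluorescence after 1 h.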

The nature of experiment [5]: qHTS assay to identify small molecule antagonists of the sonic hedgehog signaling (Shh) pathway - cell viability counter screen (AID 1259367). Further: nearly all actives have a fitted effect of over 55% in size. Further: potency means the concentration at half of the fitted maximal effect. The essentials: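 Tox21 library chemicals were tested on a Gli1-Luc NIH/3T3 clone (2,000 cells/well) stimulated by conditioned medium; viability was quantified as fluorescence from CellTiter-Fluor reagent added at 23 hr.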
Experiment [6] can be described thus: qHTS assay to identify small molecule agonists of the sonic hedgehog signaling (Shh) pathway (AID 1259368; calls by dose curve;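 further: NIH/3T3-derived 3T3Gli1-Luc cells carrying a stable Gli1-driven firefly luciferase reporter; series mostly up to about 92 µM; nearly all actives have a fitted effect of over 15% in size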). The procedure, abridged:
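Cells of a mouse NIH/3T3 clone stably expressing luciferase under the Gli1 transcriptional response element are exposed to test chemicals for 24 hr at 37 C. Pathway activation is detected as a rise in luminescence.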

A short description of experiment [7]: qHTS assay to identify small molecule antagonists of the sonic hedgehog signaling (Shh) pathway (AID 1259369; calls by dose curve; further: nearly all actives have a fitted effect of over 45% in size; further: potency means the concentration at half of the fitted maximal effect). The essentials:
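Cells are plated and held 4hr at 37 C, compounds (DMSO) are pinned in, conditioned medium is added to stimulate the pathway, and after 24hr luciferase reagent is added for 30min before luminescence is read.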

Experiment [8] deals with Estrogen receptor (Homo sapiens) (UniProt P03372). The experiment can be described thus: qHTS assay to identify small molecule antagonists of the estrogen receptor alpha (ER-alpha) signaling pathway using the BG1 cell line in the presence of 0.1 nM 17-beta-estradiol (AID 1259244). Further: nearly all actives have a fitted effect of over 50% in size. Further: potency means the concentration at half of the fitted maximal effect. The procedure, abridged: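 Antagonist mode: compounds in DMSO are pinned onto VM7Luc4E2 reporter cells, 0.1 nM final 17beta-estradiol is added, and after 22 h at 37C luciferase luminescence is measured with ONE-Glo.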
Sequence of Estrogen receptor (Homo sapiens) (P03372 whole entry, looked up): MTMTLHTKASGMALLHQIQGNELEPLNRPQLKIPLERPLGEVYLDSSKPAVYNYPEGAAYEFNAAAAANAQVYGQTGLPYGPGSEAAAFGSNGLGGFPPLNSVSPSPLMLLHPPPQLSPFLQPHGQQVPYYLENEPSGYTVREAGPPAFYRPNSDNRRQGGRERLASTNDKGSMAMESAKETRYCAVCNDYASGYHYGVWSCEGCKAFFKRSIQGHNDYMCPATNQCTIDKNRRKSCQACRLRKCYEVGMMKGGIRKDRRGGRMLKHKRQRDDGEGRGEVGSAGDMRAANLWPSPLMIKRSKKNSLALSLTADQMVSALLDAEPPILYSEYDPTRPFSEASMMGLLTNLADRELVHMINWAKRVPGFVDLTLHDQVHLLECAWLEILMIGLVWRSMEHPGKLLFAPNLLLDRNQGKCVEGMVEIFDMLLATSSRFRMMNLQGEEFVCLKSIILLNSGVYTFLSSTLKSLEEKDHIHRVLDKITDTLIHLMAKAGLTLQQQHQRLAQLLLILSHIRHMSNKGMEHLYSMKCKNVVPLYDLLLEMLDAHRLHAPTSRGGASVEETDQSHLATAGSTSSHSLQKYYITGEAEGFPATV

Experiment [9] has as its target Estrogen receptor beta (Homo sapiens) (UniProt Q92731). The experiment can be described thus: qHTS assay to identify small molecule agonists of the estrogen receptor beta (ER-beta) signaling pathway (AID 1259377; active means well fitted activation curve with a large enough effect in the signal ratio in the repeat runs, not every such curve was filed as active; the % refers to the signal ratio). The essentials: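 ER-beta-UAS-bla HEK293T cells in medium with 2% charcoal-stripped FBS were exposed to compounds for 16 h at 37C. Beta-lactamase reporter activity was read as fluorescence after 2 h with LiveBLAzer B/G FRET substrate at room temperature.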

Sequence of Estrogen receptor beta (Homo sapiens) (Q92731 whole entry, looked up): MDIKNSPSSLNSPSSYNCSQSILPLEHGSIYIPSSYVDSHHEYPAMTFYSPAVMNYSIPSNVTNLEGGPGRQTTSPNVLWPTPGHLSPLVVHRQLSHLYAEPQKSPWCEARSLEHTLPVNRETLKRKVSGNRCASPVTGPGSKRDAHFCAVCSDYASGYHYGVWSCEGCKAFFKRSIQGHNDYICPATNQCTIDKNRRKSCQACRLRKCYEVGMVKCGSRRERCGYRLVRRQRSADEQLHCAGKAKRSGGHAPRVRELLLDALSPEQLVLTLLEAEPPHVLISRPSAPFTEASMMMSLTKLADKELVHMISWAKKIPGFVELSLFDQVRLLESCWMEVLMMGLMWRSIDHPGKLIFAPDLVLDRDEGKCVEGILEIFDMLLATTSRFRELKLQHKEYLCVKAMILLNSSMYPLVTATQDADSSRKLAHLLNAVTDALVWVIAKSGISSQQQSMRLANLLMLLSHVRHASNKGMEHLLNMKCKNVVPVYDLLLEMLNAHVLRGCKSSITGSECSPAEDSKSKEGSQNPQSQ

Consider `CCCCCCCC/C=C\CCCCCCCC(=O)NCc1ccc(O)c(OC)c1`, for which the Potency result in experiment [1], in experiment [2], in [3], in experiment [4], in [5] and in experiment [6] was “inactive” throughout. In [7], the Potency entry is “inactive”.
For the compound `CC(=O)Nc1ccc(O)cc1`, the Potency entry in [1], in experiment [2], in [3], in [5], in experiment [6] and in experiment [7] was “inactive” throughout.
In the case of `COC(=O)CC#N`, the Potency entry in experiment [8], in [2], in [3], in [5], in [6] and in experiment [7] was “inactive” in each case. Further, the Potency result in experiment [9] was “inactive”.
Regarding `C=C[C@](C)(O)CC[C@@H]1[C@@]2(C)CCCC(C)(C)[C@@H]2CC[C@@]1(C)O`, the Potency in [8] and in [7] was 61.1 µM (active) each time. Moreover, the Potency result in experiment [2], in experiment [3] and in experiment [6] was “inactive” each time.
Consider `CCCCNc1c(C(=O)OCC)c(C)nc2c1cnn2CC`, for which the Potency entry in [1], in experiment [2], in experiment [3], in [5], in experiment [6] and in experiment [9] was “inactive” each time. Moreover, the Potency in experiment [7] was 0.0422 µM (active).
In the case of `CCCCCCCC/C=C/CCCOC(C)=O`, the Potency result in experiment [8], in experiment [2], in experiment [3], in experiment [5], in experiment [6] and in experiment [9] was “inactive” each time. Besides, in experiment [7], the Potency was 48.6 µM (active).
In the case of `O=C(O)CCn1c2c(c3ccccc31)C[C@H](NS(=O)(=O)c1ccc(F)cc1)CC2`, the Potency result in experiment [1], in [2], in experiment [3], in experiment [4], in experiment [5] and in experiment [6] was “inactive” in each case. In experiment [7], the Potency result is “inactive”.
As for `O=C1c2c(O)ccc([N+](=O)[O-])c2C(=O)c2c([N+](=O)[O-])ccc(O)c21`, the Potency is 27.1 µM (active) in experiment [8]; 21.5 µM (active) in experiment [3]; 17.1 µM (active) in [4]; 10.8 µM (active) in experiment [5]; 1.52 µM (active) in experiment [7]. Moreover, the Potency result in experiment [6] and in [9] was “inactive” throughout.
Take `NC1(c2ccc(-c3nc4ccn5c(=O)[nH]nc5c4cc3-c3ccccc3)cc2)CCC1`: the Potency entry in experiment [1], in [2], in experiment [3], in [6] and in [9] was “inactive” in each case. Besides, the Potency in experiment [4] was 13.3 µM (active); in experiment [7] it was 0.0944 µM (active).
Regarding `C=C(C)C(=O)OCCC[Si](Cl)(Cl)Cl`, the Potency entry in [2], in experiment [3], in experiment [4], in experiment [5], in experiment [6] and in [9] was “inactive” each time.
`CC(CN(C)C)CN1c2ccccc2CCc2ccccc21` (configuration not stated): the Potency entry in experiment [2], in experiment [3], in experiment [4], in experiment [5] and in experiment [6] was “inactive” throughout. For the same compound, the Potency in [7] was 2.37 µM (active).
`COc1ccc(C#N)cc1`: the Potency result in experiment [2], in experiment [3], in [4], in experiment [5], in [6] and in experiment [7] was “inactive” in each case.
As to `O=C1NC2CCCCN2C12CCN(CCCN1c3ccccc3CCc3ccc(Cl)cc31)CC2` (configuration not stated), the Potency entry in experiment [2], in [3], in [6] and in [9] was “inactive” each time. Besides, the Potency in [4] is 26.6 µM (active); in [5] it was 29.8 µM (active); in experiment [7], 21.1 µM (active).
For the compound `CCCCC(CC)COC(=O)c1ccc(O)cc1` (configuration not stated), the Potency entry in [2], in experiment [3], in [4], in experiment [6] and in experiment [9] was “inactive” each time. The Potency was 54.3 µM (active) in experiment [5] and 43.3 µM (active) in [7].
Consider `Clc1ccc(C(c2ccccc2Cl)C(Cl)Cl)cc1` (configuration not stated), for which the Potency entry in experiment [2], in experiment [3], in [4], in experiment [5], in experiment [6] and in experiment [7] was “inactive” throughout. In experiment [9], the Potency entry was “inactive”.
On to `CCOCN(C(=O)CS(=O)(=O)O)c1c(C)cccc1CC`, for which the Potency entry in experiment [2], in experiment [3], in [4], in experiment [5], in [6] and in experiment [7] was “inactive” throughout. For the same compound, the Potency entry in [9] is “inactive”.
For `O=C(O)CCCCCCC(=O)O`, the Potency entry in [2], in experiment [3], in [4], in [5], in experiment [6] and in [7] was “inactive” each time. The Potency result in [9] was “inactive”.
As for `CSc1c(Cl)c(Cl)c(Cl)c(Cl)c1Cl`, the Potency result in experiment [2], in [3], in [4], in experiment [5], in [6] and in [7] was “inactive” in each case. Besides, the Potency result in experiment [9] was “inactive”.
For `ClC/C=C\CCl`, the Potency entry in experiment [2], in experiment [3], in experiment [4], in experiment [5], in [6] and in experiment [7] was “inactive” each time.
For the compound `CCCCCCCC/C=C\CCCCCCCC(=O)OCCOC(=O)CCCCCCC/C=C\CCCCCCCC`, the Potency entry in [2], in experiment [3], in experiment [4], in experiment [5], in [6] and in experiment [7] was “inactive” in each case.
As to `O=C(O)CC(=O)O`, the Potency entry in [2], in experiment [3], in [4], in [5], in experiment [6] and in experiment [9] was “inactive” each time.
Turning to `CC(C)OC(=O)c1cc(C(=O)OC(C)C)cc([N+](=O)[O-])c1`, the Potency result in experiment [1], in experiment [3], in experiment [5] and in [6] was “inactive” each time.
Take `CCCCOC(=O)C(C)CC` (configuration not stated): the Potency entry in experiment [2], in experiment [3], in experiment [4], in experiment [5], in experiment [6] and in experiment [9] was “inactive” in each case.
`C/C=C/C(=O)C1=C(C)CCCC1(C)C`: the Potency entry in [2], in experiment [3], in experiment [4], in experiment [5], in [6] and in experiment [9] was “inactive” each time.
`Cc1cc(=O)[nH]c(=O)[nH]1`: the Potency entry in [2], in [3], in experiment [4], in [5], in experiment [6] and in [7] was “inactive” in each case. Also, the Potency entry in [9] is “inactive”.
Turning to `COc1cccc(O)c1`, the Potency result in experiment [2], in [3], in experiment [4], in experiment [5], in [6] and in [7] was “inactive” in each case.
For the compound `O=C1OC(=O)c2ccc3c4c(ccc1c24)C(=O)OC3=O`, the Potency result in experiment [2], in experiment [3], in [4], in experiment [5], in experiment [6] and in experiment [7] was “inactive” each time.
For `CCCCCCCCCCc1ccccc1`, the Potency entry in experiment [2], in [3], in [4], in [5], in experiment [6] and in experiment [7] was “inactive” each time.
On to `C/C=C/c1ccc(OC)c(OC)c1`, for which the Potency entry in experiment [2], in experiment [3], in experiment [4], in experiment [5], in experiment [6] and in experiment [7] was “inactive” each time. For the same compound, the Potency entry in experiment [9] is “inactive”.
Consider `CN(C)CCCN1c2ccccc2CCc2ccccc21`, for which the Potency entry in experiment [2], in experiment [3], in experiment [4], in experiment [5] and in [6] was “inactive” in each case. Moreover, in [7], the Potency is 8.63 µM (active) and 4.73 µM (active).

The values above are taken from PubChem BioAssay (Tox21).
